Assay [1] has as its system Zika virus NS2B-NS3 protease (unlinked complex). The experiment in a line: Primary screen GU Rhodamine qHTS for Zika virus inhibitors: Unlinked NS2B-NS3 protease assay (AID 1347159). Further: nearly all actives have a fitted effect of over 60% in size. Particulars: Recombinant ZIKV NS2B-NS3 protease, Rhodamine110 substrate fluorescence; series mostly up to 107 µM. Summed up: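 Noncovalent NS2B hydrophilic domain–NS3 protease domain complex (25 nM) preincubated 15 min at room temperature with compounds (up to 114 microM) in 10 mM Tris-HCl pH 8.0, 0.01% Tween 20; 1.5 microM Rhodamine110 substrate added, fluorescence change over 15 min fitted to Hill equation.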

Assay [2] concerns Zika virus NS2B-NS3 protease (linked construct). The experiment in a line: Primary screen NINDS Rhodamine qHTS for Zika virus inhibitors (AID 1347160). Further: nearly all actives have a fitted effect of over 55% in size. To be noted: purified NS2B-NS3 protease, Rhodamine110 substrate fluorescence; series mostly up to 57.1 µM. An outline of the steps: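 Purified linked NS2B-NS3 protease (NS2B hydrophilic domain joined to NS3 protease by flexible linker), 25 nM in 10 mM Tris-HCl pH 8.0, 0.01% Tween 20. Compounds titrated, 15 min preincubation at room temperature; 1.5 microM Rhodamine110 substrate, FITC fluorescence change over 15 min.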
A general note: Quantitative high-throughput screening tests each substance at several concentrations.

Molecules are shown by their SMILES. Inconclusive results are not listed. Activity calls are given as the source filed them. The call rests on the fitted dose curve; in most records, active means well fitted inhibition curve with a large enough effect; inconclusive means small, poorly fitted or top-dose-only effect; inactive means no such curve, though single readings can be large or run the other way. Where a SMILES comes first, the peptide text is derived from it. Bridges are numbered along the chain shown (N, C = ends). [ ]: non-standard residue; d: D form. NMeY = CN[CH](Cc1ccc(O)cc1)C(=O)O
Potency means the concentration at half of the fitted maximal effect.

Regarding `Cc1cc(N(C)C)ccc1-c1nc2ccc(-c3nc4ccc(N5CCN(C)CC5)cc4[nH]3)cc2[nH]1`, the Potency entry in assay [1] and in assay [2] was “inactive” in each case.

For `C[C@@H]1O[C@@H](O[C@@H]2[C@@H](O)[C@H](O[C@H]3CC[C@@]4(C)C(CC[C@]5(C)C4CC=C4[C@@H]6CC(C)(C)CC[C@]6(C(=O)O[C@@H]6O[C@H](CO)[C@@H](O)[C@H](O)[C@H]6O)CC[C@]45C)C3(C)C)O[C@H](C(=O)O)[C@H]2O)[C@H](O)[C@H](O)[C@H]1O` (stereo not given in full), the Potency result in assay [1] and in assay [2] was “inactive” throughout.

With `Cc1cnc(Nc2ccc(F)cc2Cl)nc1-c1c[nH]c(C(=O)NC(CO)c2cccc(Cl)c2)c1` (stereo not given), the Potency entry in assay [1] and in assay [2] was “inactive” throughout.

Turning to `COC1=CC(=O)CC(C)C12Oc1cc(OC)cc(O)c1C2=O` (stereo not given), the Potency result in assay [1] and in assay [2] was “inactive” in each case.

Take `Cc1ccc(NC(=O)C(=O)NC2CC(C)(C)NC(C)(C)C2)cc1`: the Potency result in assay [1] and in assay [2] was “inactive” each time.

`CN1CCN(C2CCC(n3cc(-c4ccc(Oc5ccccc5)cc4)c4c(N)ncnc43)CC2)CC1` (stereo not given): the Potency result in assay [1] and in assay [2] was “inactive” in each case.

`Cc1cc(C)nc(NS(=O)(=O)c2ccc(NC(=S)NC(=O)COc3ccc(Br)cc3Cl)cc2)n1`: the Potency in assay [1] was 7.08 µM (active); in assay [2], 15.8 µM (active).

Regarding `Cc1nc2ccc(Oc3ccc(F)cc3)cc2c(=O)n1C[C@H]1CCCN(C(C)C)C1`, the Potency result in assay [1] and in assay [2] was “inactive” throughout.

`OC[C@H]1O[C@@H](OCCc2ccc(O)cc2)[C@H](O[C@@H]2OC[C@](O)(CO)[C@H]2O)[C@@H](O)[C@@H]1O`: the Potency entry in assay [1] and in assay [2] was “inactive” in each case.

Take `CCC(C)C1NC(=O)C2CCCN2C(=O)C(NC(C)=O)C(C)OC(=O)C(Cc2ccc(OC)cc2)N(C)C(=O)C2CCCN2C(=O)C(C(C)C)NC1=O` (stereo not given) (Ac-TPIVP[NMeY](Me); ester 1-C; configuration not given here): the Potency result in assay [1] and in assay [2] was “inactive” in each case.

The values above are taken from PubChem BioAssay (NCATS).
